# Read-outs that look alike come from different tables or passages of the source.
# Tests used:
# Q6ZSR9 = Q6ZSR9 (human, UniProt Q6ZSR9); conditions: read-out: apparent Kd, n = 1
# SIK2 = conditions: read-out: apparent Kd, n = 1
# Sequence of Q6ZSR9 (Q6ZSR9 whole entry, looked up): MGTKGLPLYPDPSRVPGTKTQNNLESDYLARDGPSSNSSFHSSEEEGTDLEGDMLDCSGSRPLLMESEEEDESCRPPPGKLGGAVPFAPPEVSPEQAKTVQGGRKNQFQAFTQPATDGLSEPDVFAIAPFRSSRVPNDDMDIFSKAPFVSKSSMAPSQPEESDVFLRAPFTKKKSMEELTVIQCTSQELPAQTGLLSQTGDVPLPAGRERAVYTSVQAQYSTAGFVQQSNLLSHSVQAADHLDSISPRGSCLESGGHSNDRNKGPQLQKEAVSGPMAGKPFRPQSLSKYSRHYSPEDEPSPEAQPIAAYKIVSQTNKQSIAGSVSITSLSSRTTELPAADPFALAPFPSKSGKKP
substance,measurement,setting,value
Lestaurtinib,potency estimated from few doses,"Q6ZSR9; compound concentrations:100 nM and 1000 nM (sheet 'Lestaurtinib' of Supplementary Table 1),run:Lestaurtinib_03172_R2,Plate:MR031",0.0545 µM
same,potency estimated from few doses,"Q6ZSR9; compound concentrations:100 nM and 1000 nM (sheet 'Lestaurtinib' of Supplementary Table 1),run:Lestaurtinib_03172_R3,Plate:MR031",0.0575 µM
same,potency estimated from few doses,"Q6ZSR9; compound concentrations:100 nM and 1000 nM (sheet 'Lestaurtinib' of Supplementary Table 1),run:Lestaurtinib_03252_R1,Plate:MR032",0.0613 µM
same,potency estimated from few doses,"Q6ZSR9; compound concentrations:100 nM and 1000 nM (sheet 'Lestaurtinib' of Supplementary Table 1),run:Lestaurtinib_03260_R2,Plate:MR033",0.113 µM
same,potency estimated from few doses,"Q6ZSR9; compound concentrations:100 nM and 1000 nM (sheet 'Lestaurtinib' of Supplementary Table 1),run:Lestaurtinib_03260_R3,Plate:MR033",0.0795 µM
same,potency estimated from few doses,"SIK2; compound concentrations:100 nM and 1000 nM (sheet 'Lestaurtinib' of Supplementary Table 1),run:Lestaurtinib_02339_R2,Plate:MR001",0.0446 µM
same,potency estimated from few doses,"SIK2; compound concentrations:100 nM and 1000 nM (sheet 'Lestaurtinib' of Supplementary Table 1),run:Lestaurtinib_02364_R1,Plate:MR002",0.0536 µM
same,potency estimated from few doses,"SIK2; compound concentrations:100 nM and 1000 nM (sheet 'Lestaurtinib' of Supplementary Table 1),run:Lestaurtinib_02367_R1,Plate:MR003",0.0518 µM
same,potency estimated from few doses,"SIK2; compound concentrations:100 nM and 1000 nM (sheet 'Lestaurtinib' of Supplementary Table 1),run:Lestaurtinib_02367_R2,Plate:MR003",0.0573 µM
same,potency estimated from few doses,"SIK2; compound concentrations:100 nM and 1000 nM (sheet 'Lestaurtinib' of Supplementary Table 1),run:Lestaurtinib_02367_R3,Plate:MR003",0.0515 µM
same,potency estimated from few doses,"SIK2; compound concentrations:100 nM and 1000 nM (sheet 'Lestaurtinib' of Supplementary Table 1),run:Lestaurtinib_02381_R1,Plate:MR004",0.0564 µM
same,potency estimated from few doses,"SIK2; compound concentrations:100 nM and 1000 nM (sheet 'Lestaurtinib' of Supplementary Table 1),run:Lestaurtinib_02381_R2,Plate:MR004",0.0624 µM
same,potency estimated from few doses,"SIK2; compound concentrations:100 nM and 1000 nM (sheet 'Lestaurtinib' of Supplementary Table 1),run:Lestaurtinib_02381_R3,Plate:MR004",0.0301 µM
same,potency estimated from few doses,"SIK2; compound concentrations:100 nM and 1000 nM (sheet 'Lestaurtinib' of Supplementary Table 1),run:Lestaurtinib_02407_R1,Plate:MR005",0.0507 µM
same,potency estimated from few doses,"SIK2; compound concentrations:100 nM and 1000 nM (sheet 'Lestaurtinib' of Supplementary Table 1),run:Lestaurtinib_02407_R2,Plate:MR005",0.0525 µM
same,potency estimated from few doses,"SIK2; compound concentrations:100 nM and 1000 nM (sheet 'Lestaurtinib' of Supplementary Table 1),run:Lestaurtinib_02422_R2,Plate:MR006",0.00974 µM
same,potency estimated from few doses,"SIK2; compound concentrations:100 nM and 1000 nM (sheet 'Lestaurtinib' of Supplementary Table 1),run:Lestaurtinib_02422_R3,Plate:MR006",0.0526 µM
same,potency estimated from few doses,"SIK2; compound concentrations:100 nM and 1000 nM (sheet 'Lestaurtinib' of Supplementary Table 1),run:Lestaurtinib_02437_R1,Plate:MR007",0.0506 µM
same,potency estimated from few doses,"SIK2; compound concentrations:100 nM and 1000 nM (sheet 'Lestaurtinib' of Supplementary Table 1),run:Lestaurtinib_02437_R3,Plate:MR007",0.00745 µM
same,potency estimated from few doses,"SIK2; compound concentrations:100 nM and 1000 nM (sheet 'Lestaurtinib' of Supplementary Table 1),run:Lestaurtinib_02438_R2,Plate:MR008",0.0414 µM
same,potency estimated from few doses,"SIK2; compound concentrations:100 nM and 1000 nM (sheet 'Lestaurtinib' of Supplementary Table 1),run:Lestaurtinib_02438_R3,Plate:MR008",0.0347 µM
same,potency estimated from few doses,"SIK2; compound concentrations:100 nM and 1000 nM (sheet 'Lestaurtinib' of Supplementary Table 1),run:Lestaurtinib_02443_R1,Plate:MR009",0.0493 µM
same,potency estimated from few doses,"SIK2; compound concentrations:100 nM and 1000 nM (sheet 'Lestaurtinib' of Supplementary Table 1),run:Lestaurtinib_02443_R2,Plate:MR009",0.051 µM
same,potency estimated from few doses,"SIK2; compound concentrations:100 nM and 1000 nM (sheet 'Lestaurtinib' of Supplementary Table 1),run:Lestaurtinib_02443_R3,Plate:MR009",0.0511 µM
same,potency estimated from few doses,"SIK2; compound concentrations:100 nM and 1000 nM (sheet 'Lestaurtinib' of Supplementary Table 1),run:Lestaurtinib_02473_R2,Plate:MR010",0.0442 µM
same,potency estimated from few doses,"SIK2; compound concentrations:100 nM and 1000 nM (sheet 'Lestaurtinib' of Supplementary Table 1),run:Lestaurtinib_02473_R3,Plate:MR010",0.0301 µM
same,potency estimated from few doses,"SIK2; compound concentrations:100 nM and 1000 nM (sheet 'Lestaurtinib' of Supplementary Table 1),run:Lestaurtinib_02482_R2,Plate:MR011",0.0523 µM
same,potency estimated from few doses,"SIK2; compound concentrations:100 nM and 1000 nM (sheet 'Lestaurtinib' of Supplementary Table 1),run:Lestaurtinib_02482_R3,Plate:MR011",0.0449 µM
same,potency estimated from few doses,"SIK2; compound concentrations:100 nM and 1000 nM (sheet 'Lestaurtinib' of Supplementary Table 1),run:Lestaurtinib_02487_R2,Plate:MR012",0.0478 µM
same,potency estimated from few doses,"SIK2; compound concentrations:100 nM and 1000 nM (sheet 'Lestaurtinib' of Supplementary Table 1),run:Lestaurtinib_02487_R3,Plate:MR012",0.0595 µM
same,potency estimated from few doses,"SIK2; compound concentrations:100 nM and 1000 nM (sheet 'Lestaurtinib' of Supplementary Table 1),run:Lestaurtinib_02496_R1,Plate:MR013",0.0442 µM
same,potency estimated from few doses,"SIK2; compound concentrations:100 nM and 1000 nM (sheet 'Lestaurtinib' of Supplementary Table 1),run:Lestaurtinib_02496_R3,Plate:MR013",0.0402 µM
same,potency estimated from few doses,"SIK2; compound concentrations:100 nM and 1000 nM (sheet 'Lestaurtinib' of Supplementary Table 1),run:Lestaurtinib_02566_R2,Plate:MR014",0.0489 µM
same,potency estimated from few doses,"SIK2; compound concentrations:100 nM and 1000 nM (sheet 'Lestaurtinib' of Supplementary Table 1),run:Lestaurtinib_02566_R3,Plate:MR014",0.0626 µM
same,potency estimated from few doses,"SIK2; compound concentrations:100 nM and 1000 nM (sheet 'Lestaurtinib' of Supplementary Table 1),run:Lestaurtinib_02572_R1,Plate:MR015",0.046 µM
same,potency estimated from few doses,"SIK2; compound concentrations:100 nM and 1000 nM (sheet 'Lestaurtinib' of Supplementary Table 1),run:Lestaurtinib_02572_R2,Plate:MR015",0.0515 µM
same,potency estimated from few doses,"SIK2; compound concentrations:100 nM and 1000 nM (sheet 'Lestaurtinib' of Supplementary Table 1),run:Lestaurtinib_02572_R3,Plate:MR015",0.0516 µM
same,potency estimated from few doses,"SIK2; compound concentrations:100 nM and 1000 nM (sheet 'Lestaurtinib' of Supplementary Table 1),run:Lestaurtinib_02577_R1,Plate:MR016",0.0515 µM
same,potency estimated from few doses,"SIK2; compound concentrations:100 nM and 1000 nM (sheet 'Lestaurtinib' of Supplementary Table 1),run:Lestaurtinib_02577_R2,Plate:MR016",0.0448 µM
same,potency estimated from few doses,"SIK2; compound concentrations:100 nM and 1000 nM (sheet 'Lestaurtinib' of Supplementary Table 1),run:Lestaurtinib_02577_R3,Plate:MR016",0.0469 µM
same,potency estimated from few doses,"SIK2; compound concentrations:100 nM and 1000 nM (sheet 'Lestaurtinib' of Supplementary Table 1),run:Lestaurtinib_02584_R1,Plate:MR017",0.051 µM
same,potency estimated from few doses,"SIK2; compound concentrations:100 nM and 1000 nM (sheet 'Lestaurtinib' of Supplementary Table 1),run:Lestaurtinib_02584_R2,Plate:MR017",0.0496 µM
